{
  "source": "PubChem BioAssay AID2685",
  "about": "(National Center for Advancing Translational Sciences (NCATS), 2010)",
  "note": "Among all 320,000 compounds or so, about 2,100 (0.66%) were called active. Another 53% or so got no clear call; they are omitted. Calls follow the shape of the dose curve; as a rule, active = well fitted inhibition curve with a large enough effect in the signal ratio, with a control signal flat (not every such curve was filed as active); inconclusive = small, poorly fitted or top-dose-only effect, or effect the other way, or a change in a side signal; inactive = flat fitted curve, though single readings scatter; the % refers to the signal ratio. The full list was thinned out, with actives kept by preference. Potency is read from the fitted curve at half-maximal effect.",
  "data": [
    {"assay": "qHTS Assay for Lipid Storage Modulators in Drosophila S3 Cells;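 as to cell number change: cells counted by Cell Tracker Red CMTPX staining in the red channel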; as to lipid storage change, negative = inhibition: % is scaled to controls: 0 for no effect and ±100 for the full control effect", "settings": "BODIPY lipid droplet fluorescence, 18-24 h, cells fed with added oleic acid; cell number change: measured here: cell count max response; series mostly up to 46.1 µM; lipid storage change, negative = inhibition: at the top concentration", "in_short": "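Laser-scanning cytometry quantifies lipid droplet accumulation (500–530 nm total intensity; droplet/cell object ratio) in oleic acid-fed (400 uM added) Drosophila S3 cells treated with a concentration series. 20 uM Triacsin C defined 100% inhibition.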", "units": {"cell number change": "%"}, "values": [
      {"smiles": "FC(F)(F)c1cc(C(F)(F)F)c2ccc(N3CCN(c4ncccn4)CC3)nc2n1", "lipid storage change, negative = inhibition": "15.1% (inactive)", "cell number change": 9.76},
      {"smiles": "CCn1c(CSc2nc3ccccc3s2)nnc1SCC(=O)c1ccc(O)c(O)c1", "outcome": "inactive", "cell number change": 8.44},
      {"smiles": "Cc1ccc2nc3c(c(Nc4ccccc4)c2c1)CCC3", "outcome": "inactive"},
      {"smiles": "O=C(NCc1nc2ccccc2[nH]1)c1c(F)c(F)c(F)c(F)c1F", "lipid storage change, negative = inhibition": "-16.5% (inactive)", "cell number change": -0.311},
      {"smiles": "Cc1ccc(NC(=S)N2CCC(C(N)=O)(N3CCCCC3)CC2)c(C)c1", "lipid storage change, negative = inhibition": "-4.88% (inactive)", "cell number change": -4.08},
      {"smiles": "CCOc1ccccc1NS(=O)(=O)c1ccc2c(c1)N(C)CCO2", "Potency": "7.31 µM (active)", "cell number change": -20.1},
      {"smiles": "O=C(O)CCC(=O)N1N=C(c2ccco2)CC1c1cccs1", "note": "(stereo not drawn)", "outcome": "inactive", "cell number change": -1.36},
      {"smiles": "COc1ccc(-n2nc([N+](=O)[O-])c(=NCCc3ccc(OC)c(OC)c3)n2O)cc1", "Potency": "0.82 µM (active)", "cell number change": -7.82},
      {"smiles": "O=C(COc1ccc(/C=N/NC(=O)c2ccccc2O)cc1)Nc1ccccc1", "cell number change": -17.8, "lipid storage change, negative = inhibition": "9.4% [at 9.22 µM] (inactive)"},
      {"smiles": "COc1ccc(OC)c(/C=C/C(=O)N2CCN(S(=O)(=O)c3cc(C)ccc3C)CC2)c1", "lipid storage change, negative = inhibition": "11.1% (inactive)", "cell number change": 6.55},
      {"smiles": "CC(C)NC(=O)C(Cc1ccccc1)N1C(=O)c2ccccc2C1=O", "note": "(stereo not drawn)", "lipid storage change, negative = inhibition": "0.505% (inactive)", "cell number change": -13.7},
      {"smiles": "COC(=O)CNC(=O)CNC(=O)Nc1ccccc1", "lipid storage change, negative = inhibition": "7.48% (inactive)", "cell number change": 1.69},
      {"smiles": "CC(C)c1ccc(/C=N/NC(=O)C2CCCC2)cc1", "Potency": "3.26 µM (active)", "cell number change": -28.7},
      {"smiles": "Cc1nnc(N/N=C/c2ccco2)n1N", "lipid storage change, negative = inhibition": "-2.72% (inactive)", "cell number change": -14},
      {"smiles": "C[C@H]1CN=C2N(CCNC(=O)CCC3CCCCC3)[C@H](Cc3ccc(O)cc3)CN21", "lipid storage change, negative = inhibition": "-12.4% (inactive)", "cell number change": -4.68},
      {"smiles": "CCC1Sc2ccc(S(=O)(=O)CCC(=O)Nc3ccc(OC(F)(F)F)cc3)cc2NC1=O", "note": "(stereo not drawn)", "outcome": "inactive", "cell number change": 2.14},
      {"smiles": "Cc1csc(NC(=O)CSC2=NS(=O)(=O)c3cc(F)ccc3N2)n1", "lipid storage change, negative = inhibition": "27.8% [at 0.0737 µM] (inactive)"},
      {"smiles": "CC1(O)CC(=O)N(c2ccccc2)O1", "note": "(stereo not drawn)", "lipid storage change, negative = inhibition": "-7.45% (inactive)", "cell number change": 5.56},
      {"smiles": "Cc1onc(-c2ccncc2)c1C(=O)O", "Potency": "20.6 µM (active)", "cell number change": -5.32},
      {"smiles": "O=C(c1ccc(-n2cncn2)c([N+](=O)[O-])c1)N1CCN(c2cccc(Cl)c2)CC1", "lipid storage change, negative = inhibition": "-19.8% (inactive)", "cell number change": 25.4},
      {"smiles": "O=C(O)/C(=C\\C(=O)c1ccccc1)Nc1ccccc1", "outcome": "inactive", "cell number change": 1.05},
      {"smiles": "O=C(O)c1cccc(Nc2ncnc3ccc(Br)cc23)c1", "outcome": "inactive", "cell number change": -2.61},
      {"smiles": "O=C(Nc1ccc(S(=O)(=O)N2CCCCCC2)cc1)c1ccco1", "outcome": "inactive"},
      {"smiles": "N/C(=N\\OC(=O)c1cc([N+](=O)[O-])ccc1Cl)c1cccnc1", "lipid storage change, negative = inhibition": "-20.1% (inactive)", "cell number change": -8.86},
      {"smiles": "CC(=O)Nc1ccc(S(=O)(=O)N(C)CC(=O)OCC(=O)N2CCCCCC2)cc1", "lipid storage change, negative = inhibition": "-14.5% (inactive)", "cell number change": -4.09},
      {"smiles": "Cc1nnc2n(c1=O)C(CS(=O)(=O)c1ccc3ccccc3c1)CS2", "note": "(stereo not drawn)", "lipid storage change, negative = inhibition": "7.18% (inactive)", "cell number change": 2.91},
      {"smiles": "CN1CCN(C(=O)C2=C[C@@H](c3csc4ccccc34)C[C@@H](OCc3ccc(CO)cc3)O2)CC1", "lipid storage change, negative = inhibition": "6.22% (inactive)", "cell number change": 5.1},
      {"smiles": "CC(=O)N/N=C(\\C)CC(=O)Nc1cccc2c1CCCC2", "lipid storage change, negative = inhibition": "18.2% (inactive)", "cell number change": -11.4},
      {"smiles": "CCOC(=O)COc1nc2c(c(-c3ccco3)c1C#N)CCc1ccccc1-2", "lipid storage change, negative = inhibition": "2.63% (inactive)", "cell number change": 3.1},
      {"smiles": "CC(C)Nc1ccc(C(CC(N)=O)NC(=O)Cc2ccc(Cl)cc2)cc1[N+](=O)[O-]", "note": "(stereo not drawn)", "lipid storage change, negative = inhibition": "-6.83% (inactive)"},
      {"smiles": "CCOc1cccc(OCCCCN2CCCCC2)c1", "outcome": "inactive", "cell number change": -2.06},
      {"smiles": "Cc1noc(C)c1S(=O)(=O)N1CCC(C(N)=O)CC1", "lipid storage change, negative = inhibition": "12.8% (inactive)", "cell number change": -15.5},
      {"smiles": "Cc1ccc(S(=O)(=O)NC(C)c2ccccc2)cc1[N+](=O)[O-]", "note": "(stereo not drawn)", "outcome": "inactive", "cell number change": -16.5},
      {"smiles": "Cc1ccc(C(C)(C)C)cc1S(=O)(=O)N1CCC(C(=O)N2CCN(c3ccc(O)cc3)CC2)CC1", "Potency": "3.66 µM (active)", "cell number change": -13.6},
      {"smiles": "O=C(O)CCC(=O)Nc1ccc(S(=O)(=O)c2ccc(NC(=O)CCC(=O)O)cc2)cc1", "lipid storage change, negative = inhibition": "25% (inactive)", "cell number change": 14.2},
      {"smiles": "CCOCCCNCc1c(Cl)cccc1Cl", "lipid storage change, negative = inhibition": "1.39% (inactive)", "cell number change": 5.68},
      {"smiles": "COc1ccc(CN2CCN(Cc3cccc(OC)c3)C(CCO)C2)cc1", "note": "(stereo not drawn)", "lipid storage change, negative = inhibition": "15.7% (inactive)", "cell number change": 0.486},
      {"smiles": "CC(C)n1cnnc1SCC(=O)Nc1cccc(S(=O)(=O)N(C)c2ccccc2)c1", "lipid storage change, negative = inhibition": "-18.9% (inactive)", "cell number change": -11.3},
      {"smiles": "CC(=O)N1CCN(S(=O)(=O)c2c(C)n(C)c(=O)n(C)c2=O)CC1", "lipid storage change, negative = inhibition": "-16.5% (inactive)", "cell number change": 5.18},
      {"smiles": "COc1ccc(Cn2nnnc2CN(Cc2cc3cccc(C)c3[nH]c2=O)C2CCCC2)cc1", "lipid storage change, negative = inhibition": "-1.09% (inactive)", "cell number change": -3.93},
      {"smiles": "CN(C)CCCNCCCNC(=O)c1ccncc1", "lipid storage change, negative = inhibition": "-3.34% (inactive)", "cell number change": 10.5},
      {"smiles": "COc1ccc(NC(=O)COC(=O)[C@@H]2CCCN2C(=O)c2cccs2)c(OC)c1", "lipid storage change, negative = inhibition": "-14.7% (inactive)", "cell number change": -0.232},
      {"smiles": "Cn1c(=O)c2c(SCC(=O)NCc3ccco3)nc(-c3ccccc3Cl)nc2n(C)c1=O", "Potency": "8.91 µM (active)", "cell number change": -20.7},
      {"smiles": "CC1CCCCN1S(=O)(=O)c1ccc2c(c1)CCN2C(=O)C1CC1", "note": "(stereo not drawn)", "Potency": "10.3 µM (active)", "cell number change": -5.7},
      {"smiles": "COc1ccc(CN2CCCC(C(=O)N3CCCCC3)C2)c(OC)c1", "note": "(stereo not drawn)", "Potency": "18.4 µM (active)", "cell number change": -9.62},
      {"smiles": "COc1ccc(S(=O)(=O)N(C)CC(=O)NCc2ccc3c(c2)OCO3)cc1", "Potency": "2.06 µM (active)", "cell number change": 16.1}
    ]}
  ]
}
